Many of the other results were omitted from the sample, so hits are more common in it than they were.
Shiga inhibitor: Shiga toxin inhibition; inhibition, % at 38.7 µM; hit rate 9.2% among 290,000; AID 2315; Vero cells, Shiga toxin protein synthesis inhibition reporter; in the data active = inhibition mostly above about 28%, no sharp cut-off; inactive = mostly below about 43%; also: 0% is about no effect
CHX counter: affects cycloheximide protein synthesis inhibition readout, counter-screen | cell reporter, cycloheximide protein synthesis inhibition counterscreen | max response, % | hit rate 12% among 300,000 | AID 2314; in the data active = max response mostly above about 13%, no sharp cut-off; inactive = mostly below about 14%; also: read at 38.3 µM for the half of the compounds with a filed dose; 0% is about no effect
SARS PLP yeast: SARS-CoV PLP inhibition in yeast; S. cerevisiae expressing SARS-CoV PLpro, growth rescue; Potency, µM (titrated, usually from 32.9 µM), for inactives: at the top dose activity, positive = growth rescue, usual class: activators; hit rate 0.19% among 330,000; also: potency is read from the fitted curve at half-maximal effect; 0% is about no effect; nearly all actives have a fitted effect of over 55% in size
NS1 function inh: inhibitors of influenza NS1 protein function | Potency, µM (titrated, usually from 46.1 µM), for inactives: top-dose activity, positive = more growth | hit rate 0.4% among 270,000 | AID 2326; also: potency is read from the fitted curve at half-maximal effect; actives are rising curves; nearly all actives have a fitted effect of over 50% in size
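S. cerevisiae expressing influenza A NS1, grown in glucose, washed, then diluted 1:100 into pH 6.0 -URA galactose medium with 23 nl compound. Growth recovery read as OD600; NS1-free strain serves as control.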
LmPK inhibitor: LmPK (Leishmania mexicana) enzyme inhibition. purified LmPK, Kinase-Glo ATP luminescence, 1 h. Q27686. Potency, µM (series often up to 57.5 µM), for the others: at the top dose activity change, negative = inhibition, actives largely listed as inhibitors. hit rate 0.37% among 290,000; active = well fitted curve in the direction sought with a large enough effect; inconclusive = small, poorly fitted or top-dose-only effect, or another doubt; inactive = no such curve, though single readings can be large; an effect the other way counts as inactive or inconclusive; also: potency is read from the fitted curve at half-maximal effect; % is scaled to controls: 0 for no effect and ±100 for the full control effect
Target sequence (Q27686 whole entry, looked up): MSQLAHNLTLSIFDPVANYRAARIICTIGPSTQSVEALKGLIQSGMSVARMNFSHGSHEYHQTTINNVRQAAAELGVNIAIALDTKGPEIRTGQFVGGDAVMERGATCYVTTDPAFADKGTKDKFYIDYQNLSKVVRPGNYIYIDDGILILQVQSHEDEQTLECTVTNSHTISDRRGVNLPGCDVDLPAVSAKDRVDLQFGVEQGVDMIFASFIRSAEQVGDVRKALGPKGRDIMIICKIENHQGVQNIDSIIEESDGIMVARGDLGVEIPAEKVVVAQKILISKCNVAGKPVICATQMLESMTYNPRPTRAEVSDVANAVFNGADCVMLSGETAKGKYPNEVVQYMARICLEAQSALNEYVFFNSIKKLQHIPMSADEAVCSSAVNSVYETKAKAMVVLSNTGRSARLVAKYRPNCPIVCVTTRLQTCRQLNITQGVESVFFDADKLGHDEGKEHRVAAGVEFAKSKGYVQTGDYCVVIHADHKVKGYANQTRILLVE
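Pyruvate kinase activity monitored as ATP production (luciferase luminescence). Conditions: 0.1 nM enzyme, 0.5 mM PEP, 0.1 mM ADP, 1 h, RT; normalized against uninhibited and no-enzyme wells.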
Tb PYK inh: inhibitors of Trypanosoma brucei pyruvate kinase; Potency, µM (series often up to 76.8 µM), inactives show top-dose activity, negative = inhibition, actives largely listed as inhibitors; AID 624173; Q57TT1; hit rate 0.12% among 410,000; TbPYK enzyme, Kinase-Glo Plus ATP luminescence, 45 min; active = well fitted curve in the direction sought with a large enough effect; inconclusive = small, poorly fitted or top-dose-only effect, or another doubt; inactive = no such curve, though single readings can be large; an effect the other way counts as inactive or inconclusive; also: potency is read from the fitted curve at half-maximal effect; % is scaled to controls: 0 for no effect and ±100 for the full control effect; nearly all actives have a fitted effect of over 50% in size
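Glycolytic pyruvate kinase of T. brucei was incubated with substrate, test compound and 130 uM ADP for 45 minutes at room temperature. Luminescent Kinase-Glo Plus signal was measured after 10 minutes.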
An asterisk follows results filed as active; ? = inconclusive; . = no result shown; ! = not confirmed by another sample. Unless noted, calls follow the shape of the full dose curve.

SMILES	Shiga inhibitor	CHX counter	SARS PLP yeast	NS1 function inh	LmPK inhibitor	Tb PYK inh
CCN1C(=O)c2ccccc2S(=O)c2ccc(C(=O)N3CCN(c4cc(Cl)ccc4C)CC3)cc21 (configuration not stated)	.	.	.	.	.	6%
CC(C)C(=O)N1CCN(c2nc(-c3ccc(Cl)cc3)cs2)CC1	32	-2	0%	-1%	-1%	-4%
CC(=O)c1cccc(OCc2cc(C(=O)N(C)Cc3ccc(C)o3)no2)c1	79*	22*	-6%	-2%	5%	?
Cc1nn(C)c2c1c(C(F)(F)F)cc(=O)n2CC(=O)N1CCCCC1	.	.	.	.	.	3%
O=C(O)C1CC=CCC1C(=O)Nc1ccccc1 (configuration not stated)	37	9	3%	-1%	2%	1%
O=C(Oc1ccc(C(=S)N2CCCCC2)cc1)c1ccccc1F	-20	-3	0%	3%	-2%	4%
COc1ccccc1OCc1ccc(C(=O)NC(C)(C)C)o1	20	12*	-6%	-12%	3%	1%
CCOC(=O)CCc1cc(F)c(S(=O)(=O)N2CCN(S(=O)(=O)c3ccc4c(c3)OCCO4)CC2)cc1F	-7	-4	.	.	.	.
CC(C)(C)OC(=O)N(CCc1ccccc1)Cc1ccc(OCc2cccc(NC(=O)C3CCC3)c2)cc1	.	.	.	.	.	0%
CCOC(=O)Cn1nc(-c2ccc(C)cc2)ccc1=O	28*	19*	-3%	-5%	1%	1%
Cc1ccc(C(=O)Nc2ccc(Cl)cc2C(F)(F)F)c(Cl)c1	56*	31*	13%	-3%	4%	4%
Cc1nnc(SCC(=O)N/N=C/c2ccc(-c3ccc(C)c(Cl)c3)o2)s1	40	17*	-12%	7%	-1%	-10%
CC(C)COc1ccc(C(=O)N/N=C/c2ccoc2)cc1	83*	27*	-4%	2%	-1%	-2%
O=C(NC1CCCCC1)C(c1cccs1)N(CCCN1CCOCC1)C(=O)c1ccc(-c2ccccc2)[nH]1 (configuration not stated)	56*	19*	0%	-3%	4%	1%
Cc1ccc(S(=O)(=O)NC(=O)c2ccc(-c3ccc(C)c4ccccc34)o2)cc1	-15	-4	-40%	-4%	-1%	1%
COc1ccc(C2/C(=C(/O)c3ccc4c(c3)CC(C)O4)C(=O)C(=O)N2CCCN2CCOCC2)cc1 (configuration not stated)	-1	19*	3%	-3%	-1%	1%
CCCOc1ccc2c(C)c(CC(=O)OC)c(=O)oc2c1	52*	31*	-3%	4%	-5%	3%
CCN(CC)c1ccc(NC(=O)COC(=O)c2cccs2)cc1	55*	44*	5%	-14%	-4%	-15%
COCCN(C(=O)C1CC1)c1nnc(-c2cccc(C)c2)s1	29	15*	5%	-31%	0%	2%
CCOc1cc(N2CCOCC2)c(OCC)cc1NC(=O)c1cccc(S(=O)(=O)N2CCOCC2)c1	.	.	-1%	.	.	-11%
O=C(Nc1ccccc1)c1ccc2ccccc2n1	94*	49*	-3%	-3%	1%	-3%
C=CCn1cccc(C(=O)Nc2ccc(C)cc2)c1=O	102*	77*	-5%	-43%	-6%	7%
CC(=O)N1CCOc2ccc(S(=O)(=O)NCCc3cccc(C)c3)cc21	17	16	-4%	-14%	10%	0%
CC(NC(=O)Nc1ccc(Cl)cc1)C1CCCO1 (configuration not stated)	20*	8	1%	4%	-6%	-6%
Cc1cccc(N2CCN(C(=O)c3ccc4c(c3)N(Cc3cccc(Cl)c3)C(=O)c3ccccc3S4=O)CC2)c1C (configuration not stated)	.	.	.	.	.	-5%
SMILES	Shiga inhibitor	CHX counter	SARS PLP yeast	NS1 function inh	LmPK inhibitor	Tb PYK inh
O=C(Nc1ccc(CN2CCOCC2)cc1)c1ccc(Cl)cc1	36*	33*	6%	-5%	0%	0%
CC(=O)c1sc(NC(=O)CSCc2c(C)noc2C)nc1-c1ccccc1	.	.	-2%	.	.	-4%
Cc1cc(NC(=O)COc2ccccc2)ccc1Cl	107*	50*	-3%	-22%	-2%	-1%
Clc1ccc(C2=NN(c3ccccc3)C(c3ccco3)C2)cc1 (configuration not stated)	75*	44*	-1%	-6%	-6%	5%
O=c1oc2ccc(Cl)cc2nc1/C=C(\O)c1ccco1	41*	25*	-5%	-53%	0%	-5%
COc1cc(N=Nc2ccccc2C(=O)O)ccc1O	14	5	0%	6%	-9%	-8%
COc1cccc(-c2csc(N3CCN(C(=S)Nc4ccc(Cl)cc4)CC3)n2)c1	75*	24*	-8%	29%	0%	-14%
O=C(CNC(=O)c1ccccc1F)NCc1ccccn1	.	.	-1%	.	.	2%
O=C(CNC(=O)c1ccccc1)Nc1ccsc1C(=O)O	7	-2	0%	2%	-3%	1%
COc1cccc(CNc2cc(C)nc3nc(-c4ccc(C)cc4)nn23)c1	.	.	.	.	.	3%
Cc1ccc(OCc2cc(C(=O)N(C)CCc3nc4ccccc4[nH]3)no2)cc1C	22	27*	-7%	-20%	-8%	-8%
COc1ccccc1N1CCN(C(=O)CCSCc2ccccc2F)CC1	49*	20	1%	.	-4%	0%
CCOc1ccccc1NC(=O)Nc1ccc(Cl)cc1	41*	76*	-16%	?	-5%	0%
Cc1ccc(/C=N/NC(=S)N2CCOCC2)cc1	83*	57*	-17%	-18%	-3%	-24%
COc1ccc(C(=O)N2CCCCC2CCN2CCCCC2)cc1 (configuration not stated)	.	.	.	.	.	6%
O=C(CCCc1c[nH]c2ccccc12)Nc1ccc2ccccc2c1	68*	38*	-9%	5%	2%	-6%
COc1ccc(S(=O)(=O)N/N=C(/C)c2ccc(C)o2)cc1	.	.	.	.	.	-5%
Cc1cc(=O)[nH]c(SCC(=O)c2ccc(C)c(C)c2)n1	62	13	-16%	-16%	4%	-9%
Cc1ccc2c(CN(C)Cc3cccc(F)c3)cc(=O)oc2c1C	55	22*	-3%	-38%	2%	-2%

High-throughput results: PubChem, National Center for Advancing Translational Sciences (NCATS)
